Screening data: PubChem BioAssay, several laboratories
Compounds with a hit are over-represented: about 3.7% of the library has one in this group of screens.
BoNT A protease – BoNT/A light chain protease inhibitors, primary screen, biochemical, flow cytometry, MLPCN library | inhibition, % at 10 µM | hit rate 0.17% among 360,000 | multiplex microsphere protease substrate cleavage | AID 588499, 2011; note: plate controls were buffer without enzyme for full effect and enzyme alone for no effect
BoNT-F LC inh – BoNT/F light chain protease inhibitors, primary screen, biochemical, flow cytometry, MLPCN library; inhibition, % at 10 µM; Botulinum neurotoxin type F light chain protease (Clostridium botulinum); hit rate 0.22% among 360,000; Multiplex microsphere protease cleavage assay; in the data active = inhibition above about 35%, passing the limit was not always enough; inconclusive = no clear call, values can overlap the other calls; note: plate controls were buffer without enzyme for full effect and enzyme alone for no effect
Vc quorum ag – inducers of Vibrio cholerae quorum light production without autoinducers, primary screen, BH1578 luxS cqsA deficient, single point; V. cholerae BH1578 lux reporter, luminescence, 6 h; activation, % at 18.7 µM; hit rate 0.16% among 350,000; AID 588436, 2011; in the data active = activation mostly above about 9.7%, no sharp cut-off; inconclusive = no clear call, values can overlap the other calls; inactive = mostly below about 3.7%
Autofluor counter – counter-screen for toxin protease inhibitors: compound fluorescence | compound autofluorescence counterscreen, microsphere flow cytometry; hits give high values | fluorescence intensity (concentration not given with the values) | hit rate 3.1% among 360,000; in the data active = fluorescence intensity above about 16000; inconclusive = no clear call, values can overlap the other calls
Anthrax LF prot – Bacillus anthracis LF protease inhibitors, primary screen, biochemical, multiplex microsphere, MLPCN library; Lethal factor (Bacillus anthracis), P15917; multiplex microsphere protease cleavage assay; inhibition, % at 10 µM; hit rate 0.12% among 360,000; note: plate controls were buffer without enzyme for full effect and enzyme alone for no effect
BJeLR lethal – MLPCN primary cell-based screen for lethality selective to Ras in HRASV12 cells; BJeLR (HRASV12) viability, CellTiter-Glo ATP luminescence, 48 h; inhibition, % (no concentration beside the values); AID 1554, 2009; hit rate 0.17% among 300,000; in the data active = inhibition above about 50%; inconclusive = no clear call, values can overlap the other calls
Active calls of the source: *; i = inactive; ? = inconclusive; / = no result shown; + = active, no number. Cut-off read from the data, not from the text of the source, unless noted: active = inhibition above about 30%; inconclusive = no clear call, values can overlap the other calls; inactive = below that.

SMILES	BoNT A protease	BoNT-F LC inh	Vc quorum ag	Autofluor counter	Anthrax LF prot	BJeLR lethal
Nc1cc(=O)[nH]c(SCC(=O)Nc2ccc3c(c2)CCC3)n1	-1	1	2	4265	2	-14
CC(C)NC(=O)c1ccc2c(c1)N(CC(=O)NC1CCCCC1)C(=O)C(C)(C)O2	0	-4	-1	5955	-1	-9
N#Cc1cnc(SCC(=O)Nc2ccccc2C(F)(F)F)nc1N	?	-4	0	17110*	4	8
O=[N+]([O-])c1ccc2c(c1)C(=NO)c1cc(Cl)c(Cl)cc1-2	1	-8	i	3600	-3	/
O=C(c1ccccc1)c1ncc(C(F)(F)F)cc1Cl	-2	-5	0	20699*	-2	-2
COc1cc(-c2nnc3sc(-c4ccco4)nn23)cc(OC)c1OC	?	-5	1	23532*	-2	4
CCC(=O)N(Cc1ccco1)c1nc(-c2ccc(OC)cc2)cs1	0	4	/	3119	-1	-6
Cn1c(SCC(=O)N2CCN(c3ccccc3)CC2)nnc1-c1ccco1	0	0	i	20444*	-2	-4
COc1ccc(-c2noc(-c3ccccc3C(=O)N3CCOCC3)n2)cc1	6	9	0	20897*	1	-21
Cc1cc(C)cc(N=c2c([N+](=O)[O-])nn(-c3cccc(Cl)c3)n2O)c1	1	1	0	22853*	0	4
O=C1CCCc2c1[nH]c1ccc(CN3CCCCC3)cc21	0	-2	0	23077*	-2	-20
CC(C)NC(=S)N/N=C1\CCCCC1C1CCCCC1 (stereo not drawn)	?	1	-2	22179*	0	2
COC(=O)C(NC(=O)C(NC(=O)c1ccccc1)C(C)C)C(C)C (stereo not drawn)	1	2	i	22539*	1	13
CCOC(=O)c1[nH]c(=O)[nH]c1CSc1nc(C)cc(C)n1	0	-3	i	4731	-2	-9
COc1cc(CNCCNC(=O)c2nonc2N)ccc1OCc1ccc(Cl)nc1	0	-9	0	2271	-2	-5
O=C(NC1(C(F)(F)F)NC(=O)N(c2ccc(F)c(Cl)c2)C1=O)c1ccncc1 (stereo not drawn)	-3	-2	0	23968*	-4	-1
O=C(c1ccccc1Cl)N1CCc2ccccc2C1	-5	-7	-1	17580*	-2	-12
O=C(C1CCN(c2ccc(N3CCOCC3)nn2)CC1)N1CCN(c2ccc(F)cc2)CC1	2	1	3	22313*	-1	-26
O=C(Nc1ccccc1)N1CCN(c2ccccn2)CC1	-1	6	0	3348	3	-4
CCOc1ccccc1NC(=O)COc1cccc(-n2cnnn2)c1	-2	-4	i	23672*	-2	-14
CCOc1cc(CNCCc2ccc(S(N)(=O)=O)cc2)cc(Cl)c1OCc1ccccc1	-2	-28	i	11121	-7	-3
CCNC(=O)CN(c1ccc(CC)cc1)S(C)(=O)=O	?	0	0	23318*	-2	-2
CCn1c(Cc2ccccc2)nnc1SCC(=O)OC(C)C	7	7	-1	21705*	3	10
COCCNC(=O)Cc1c(C)c2c(cc(C)c3c(C)coc32)oc1=O	-2	2	i	3734	2	0
O=C(Nc1ccc2ccccc2c1)c1cn(-c2ccccc2)nc1-c1cccs1	0	-7	i	16591*	-3	0
Cn1cc(CN2CCN(c3ccccc3)CC2)c2ccccc21	3	1	0	21941*	-13	2
COC(=O)c1c(NC(=O)CSc2nnnn2-c2ccccc2)sc2c1CCC(C)C2 (stereo not drawn)	0	-2	-1	12350	-4	1
Cc1ccc2c(=O)n3c(nc2c1)C(Cc1ccc(O)cc1)NC(=O)c1cccnc1-3 (stereo not drawn)	0	4	0	3852	3	/
O=C(c1cnn2ccccc12)N1CCCc2ccccc21	0	-1	0	4083	0	-5
